# Vif-A3G inh: Vif-A3G binding inhibition. Q9HC16. HeLa A3G-eYFP + Vif (tagged APOBEC3G with the HIV-1 protein that degrades it), YFP fluorescence, overnight. Potency, µM (highest dose often 46.1 µM), without a hit: at the top dose activity, negative = active, actives largely listed as inhibitors. 410,000 compounds, 0.076% hits. AID 602310; note: potency is the fitted concentration of half-maximal effect; % is set by controls: 0 for no effect and ±100 for the full control effect; nearly all actives have a fitted effect of over 60% in size
# Target sequence (Q9HC16 whole entry, looked up): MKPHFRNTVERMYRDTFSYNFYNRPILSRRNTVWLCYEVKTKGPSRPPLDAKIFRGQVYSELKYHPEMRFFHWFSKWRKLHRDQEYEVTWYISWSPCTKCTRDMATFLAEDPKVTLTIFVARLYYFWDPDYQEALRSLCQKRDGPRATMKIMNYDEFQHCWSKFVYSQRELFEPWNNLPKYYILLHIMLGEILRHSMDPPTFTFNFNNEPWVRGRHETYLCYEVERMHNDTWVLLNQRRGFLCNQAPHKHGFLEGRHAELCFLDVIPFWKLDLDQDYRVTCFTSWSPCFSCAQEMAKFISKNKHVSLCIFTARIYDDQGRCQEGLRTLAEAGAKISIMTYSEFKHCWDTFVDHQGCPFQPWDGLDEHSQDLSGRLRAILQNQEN
#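 Read-out is eYFP fluorescence (Ex 488/Em 500-530) from Vif-expressing HeLa A3G-eYFP cells; more signal means A3G escaped Vif-mediated degradation. Cells plated overnight, compound pinned in, incubated overnight at 37 deg C.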
# SW480 rerep: inducers of DNA re-replication in SW480 colon cancer cells | SW480 DNA re-replication, Hoechst DNA content imaging, 48 h | 340,000 compounds, 1.8% hits | AID 624297 | Potency, µM (series often up to 46.1 µM), for inactives: top-dose re-replication activation, usual class: activators; note: potency is the fitted concentration of half-maximal effect; % of control where 0% means no effect; nearly all actives have a fitted effect of over 55% in size
#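 Cells (250 per well) received 23 nL compound or DMSO by pin tool and were kept 48 hr at 37 C, 5% CO2. Nuclei were then stained with Hoechst for 40 min and scanned for DNA content.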
# MCF10A rereplic: DNA re-replication induction in MCF 10a cells; MCF 10A DNA re-replication, Hoechst nuclear intensity, 48 h; Potency, µM (top dose mostly 46.1 µM), without a hit: at the highest dose activity, positive = re-replication, actives largely listed as activators; 350,000 compounds, 2.9% hits; AID 624296; note: potency is the fitted concentration of half-maximal effect; % of control where 0% means no effect; nearly all actives have a fitted effect of over 50% in size
# Vif-APOBEC3F blk: blocks the Vif interaction with APOBEC3F; HeLa A3F-eYFP + Vif (tagged APOBEC3F with the HIV-1 protein that degrades it), YFP fluorescence increase; Potency, µM (top dose mostly 46.1 µM), for the others: top-dose activity, negative = active; 390,000 compounds, 0.2% hits; AID 602313; note: potency is the fitted concentration of half-maximal effect; % of control where 0% means no effect; nearly all actives have a fitted effect of over 65% in size
#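 HeLa cells stably expressing A3F-eYFP plus Vif, plated and incubated overnight at 37 deg C, then exposed to compounds overnight at 37 deg C. Blocked degradation read as raised yellow fluorescence (Ex 488/Em 500-530).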
# Giardia killer: kills Giardia lamblia; activity change, % at 7.66 µM, hits read low; Giardia lamblia trophozoite viability; 340,000 compounds, 0.15% hits; in the data active = activity change below about -80%; inconclusive = between about -30% and that limit;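 note: parasites exposed to compound for two days anaerobically before the ATP read; % is set by controls: 0 for no effect and ±100 for the full control effect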
#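 Trophozoites 100 cells/well + cpd; 48 hrs, 37 deg C, anaerobic. ATPLite 1-Step added, 15-30 min RT, luminescence read (ATP-based viability).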
# IL1B secr inh: inflammasome signaling inhibition, IL-1 beta readout; THP-1 LPS/ATP IL-1B secretion, AlphaLISA, 16 h; active compounds read low; activity change, % at 57.5 µM; 360,000 compounds, 4.7% hits; in the data active = activity change below about -50%; inconclusive = mostly about -30% to -49%; note: % is set by controls: 0 for no effect and ±100 for the full control effect
#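 THP-1 cells pretreated 1 hr with compounds (up to 57.5 uM final), then stimulated with LPS (250 ng/mL final) plus ATP (1.25 mM final); secreted IL-1B measured by AlphaLISA after 16 hr, decreased signal indicating inhibition.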
# Active calls of the source: *; ? = inconclusive; / = no result shown; [ ] = dose if it differs, or a comment. A selection: hits, their analogues and other compounds. The true share with any hit is near 6.9%. Unless noted, calls come from the whole dose curve; as a rule, active = well fitted curve in the direction sought with a large enough effect; inconclusive = small, poorly fitted or top-dose-only effect, or another doubt; inactive = no such curve, though single readings can be large; an effect the other way counts as inactive or inconclusive.
SMILES,Vif-A3G inh,SW480 rerep,MCF10A rereplic,Vif-APOBEC3F blk,Giardia killer,IL1B secr inh
COc1ccc(NS(=O)(=O)c2cccc(C(=O)NNC(=O)c3cc(C)oc3C)c2)cc1,-2%,-13%,-6%,-5%,3,-9
OCc1ccccc1OCCCN1CCC(Cc2ccccc2)CC1,1%,-13%,5%,9%,2,?
O=[N+]([O-])c1ccc(NN=Cc2cccc3ccccc23)nc1,2%,3.3µM*,?,?,-6,-25
C=CCn1c(O)c(N=NC(=O)CNC(=O)c2ccco2)c2ccccc21,?,16µM*,18µM*,-17%,-3,37
O=C(C1CCC1)N1CCCc2cc(S(=O)(=O)Nc3ccc(F)cc3)ccc21,0%,/,/,-5%,/,/
CCCSCCCNC(=O)c1ccc2nc(Cc3ccccc3)oc2c1,-1%,/,/,3%,/,/
COc1cccc(NC(=O)Cn2nc(Cc3cccnc3)c3ccccc3c2=O)c1,-1%,-7%,6%,5%,10,?
CN(Cc1ccccc1)C(=O)CN1CCN(C(c2ccccc2)c2ccccc2)CC1,0%,5%,-5%,-1%,1,-62*
Cc1ccc2nc(-c3cccc(N)c3)[nH]c2c1,-1%,-6%,2%,5%,?,-4
Cc1cc(OCCOCCNCc2ccccc2)ccc1C(C)C,-2%,17%,29%,-14%,-21,-63*
O=C(Nc1cc(N2CCCCC2)ncn1)c1ccccc1,-1%,-100%,?,7%,-3,17
Cc1cc(C)n2nc(C(=O)N/N=C/c3ccccc3Cl)nc2n1,1%,-8%,-1%,-11%,0,-9
COc1ccc(CNC(=O)Cc2c(C)c3cc4c(C)coc4cc3oc2=O)cc1,-3%,/,/,-11%,/,/
COc1ccccc1NS(=O)(=O)c1ccc(C)c(C(=O)NC2CCN(Cc3ccccc3)CC2)c1,1%,8%,?,1%,?,-57*
OCCC1CN(Cc2ccc(-c3ccco3)cc2)CCN1Cc1ccsc1 (stereo not given),4%,2%,?,-1%,10,-61*
COCCNC(=O)c1onc(CCl)c1C(=O)OC,-11%,?,8%,3%,-12,47
Cc1ccccc1CS(=O)(=O)c1nnc([C@H](Cc2ccccc2)NC(=O)OC(C)(C)C)o1,-18%,?,?,-4%,-3,?
Cc1[nH]c2ccccc2c(=O)c1C(=O)/C=C/c1ccccc1,?,?,12µM*,-9%,-20,-101*
CCn1cc([N+](=O)[O-])c(C(=O)Nc2nc(-c3ccc(C)cc3)c(C)s2)n1,?,?,?,-1%,-22,-55*
Clc1ccc(-c2cn(-c3ccccc3)c3[n+]2CCS3)cc1,1%,9%,14%,-4%,-13,-51*
C[C@H](NC(=O)c1[nH]cnc1C(=O)Nc1ccc(Cl)cc1)C(=O)OC(C)(C)C,0%,1%,6%,4%,-22,-3
CCN(CC)c1ncnc2c1ncn2[C@H]1CN(Cc2cccnc2)C[C@@H](CO)O1,-3%,/,/,/,/,-57*
Cc1cc(Br)ccc1OCCCCN1CCC(C)CC1,-1%,?,7.3µM*,-1%,-8,?
Oc1cccc(/C=N/N2CCN(C3c4ccccc4-c4ccccc43)CC2)c1,1%,0%,?,1%,?,-57*
COC(=O)c1cc(-c2ccc(Br)cc2)c2c(=O)[nH]c(=O)n(C)c2n1,-3%,0%,-1%,-8%,6,-30
SMILES,Vif-A3G inh,SW480 rerep,MCF10A rereplic,Vif-APOBEC3F blk,Giardia killer,IL1B secr inh
CCN(Cc1ccccc1)C(=O)C1CCN(c2ncnc3c2nc2n3CCCCC2)CC1,-9%,0%,15%,-2%,5,?
CCOC(=O)C1=C(C)NC2=C(C(=O)c3ccccc32)C1c1ccc([N+](=O)[O-])o1 (stereo not given),?,-9%[9.22 µM],20%,14%,-95*,-66*
COc1ccc(CNC(=O)c2cc3cc4ccc(C)cc4nc3o2)cc1,-3%,/,/,-1%,/,/
CCN(CC(=O)NCc1cccs1)C(=O)c1ccc(C)o1,4%,17%,-2%,-3%,15,-2
O=C1C=CC2(O[C@H](c3ccccc3)[C@@H](c3ccccc3)O2)[C@H](Sc2ccccc2O)C1,?,?,?,5%,9,-117*
COc1cccc(NC(=O)c2oc3ccccc3c2NC(=O)c2ccc(F)c(F)c2)c1,0%,/,/,4%,/,/
COc1ccc(C(=O)NCC(=O)N2CCC(Cc3ccccc3)CC2)cc1OC,0%,-2%,12%,-7%,-16,-11
Brc1ccccc1-c1nnc2sc(Cc3ccccc3)nn12,2%,1%,-5%,0%,2,-56*
Cc1cc(C)nc(N(C#N)CN2C(=O)c3ccccc3S2(=O)=O)n1,-8%,-4%,?,10%,-11,-14
CCOC(=O)[C@]12CCC=C1N(Cc1ccco1)C(=O)[C@H](CC(=O)NCC13CC4CC(CC(C4)C1)C3)C2,/,/,/,/,/,-12
Cc1cc(C)cc(NC(=O)C2CCC(CNC(=O)[C@@H]3Cc4ccccc4CN3)CC2)c1 (stereo not given in full),-6%,18µM*,?,3%,0,-27
O=C(NCc1ccccc1Cl)[C@@H]1CCCN1S(=O)(=O)c1ccc(Cl)cc1,-7%,?,8%,-18%,37,-51*
N#CN(Cc1ccccc1)Cc1ccccc1,0%,?,13%,-8%,-9,-64*
O=C(O)C1CCN(c2nc(-c3ccccc3)c3cc(Br)ccc3n2)CC1,-4%,1%,23µM*,10%,6,27
CC1=CC(C)(C)N(S(=O)(=O)c2ccc(F)cc2)c2ccccc21,-21%,21µM*,?,-1%,13,64

# Screening data as filed in PubChem BioAssay.
